Measured values reported in the OligoGym collection.

What follows are sequences tested against FNBP1L (assay: pooled miR-30 sensor sort-seq; sequence = guide strand). Conditions: shRNA.
Also: reference of the scale not given here.

Sequence	sensor-assay potency score (higher = more potent)
TAATTCACCATACACTCTGTGC	-0.622
TGACTTTTGACAATAGTCCTTT	-0.217
TAATGTAGAGAACTTCACCTTC	-0.0833
TAACTTTGCGTTCTGAGTCAGC	-0.716
TTCTGCTACAACTTCTCGCTGT	0.673
TTGTCTAAGCTGTCGAACTGAT	-0.84
TAAGCTGTCGAACTGATCCCAC	0.0926
TTTCTCTAGAGTTACATCTATG	-0.933
TTCATCATCAAACTCATTGTGG	0.113
TATGATTCAAATAACACTGGGA	0.483

What follows are sequences tested against FNBP1 in the same assay as above. Conditions: shRNA.

Sequence	sensor-assay potency score (higher = more potent)
TAGAATTAGTGCAACACACATA	-0.218
TTTGGTGACGTATTTGAGCTTG	0.00299
TATACTTGTATTCTTCTTCCTC	0.713
TTTACTAGATTCAAGCTGCTTC	0.524
TTTCTGGGTCTCTACTCGCAGT	-1.12
TAAGCTTCTATTACCAGCTGTG	0.175
ATCTCTTTGATCCATCTCCTTC	-0.792
TAACTCATCGACTTTCTGCTGC	0.71
TTTATAAGCTTCTATTACCAGC	-0.679
TTTATTTAACTCATCGACTTTC	-0.243

What follows are sequences tested against FNDC5 in the same assay as above. Conditions: shRNA.

Sequence	sensor-assay potency score (higher = more potent)
TTGTAGTGCAGCCTCCTTCATC	-0.884
TTGAAGAGCACAGGCTCGCTGG	-0.67
TTCCTAAATAAATTGGACCAGT	-0.788
TTTTTCCTTGTTGTTATTGGGT	-0.666
TTGATGATGTCATACTGGCGGC	-0.843
TTGAGAGCTCTTGTAGACCGGA	0.301
TACCTCATCTTTGTTCTTGGAG	0.567
TTGGTCTGAAAGACACAGCTTG	-0.175
TTGTCCAAGCTAGCATTTCTGA	-1.26
TTATTGGGTTCATTGTCCTTGA	-0.801
TTTTCCTTGTTGTTATTGGGTT	-0.634
TAGCCAGAGCTGCTCTTCCTGT	-1.11

Each sequence was assayed against FNTB in the same assay as above. Conditions: shRNA.

Sequence	sensor-assay potency score (higher = more potent)
AAGAACTGAAGACCTCTTGGAT	-0.153
TAAACCTTGTCTGACTGGGGAG	-0.535
TCATCTAGCAGTTCCAAGCTGT	0.0729
TTTCAGATAATGGAAGTGCTTC	-0.367
TACTTTTGCCTGTTCTATGGAC	-0.547
AAGGTGTGGATACTGACCGGGT	-0.0926
TATTGAAACGTATAAACCTTGT	-0.892
TTGTAAGAACTGAAGACCTCTT	0.275
